# Data published in PubChem BioAssay (EPA / NIEHS).
# Where “and” joins values, the source holds several entries; their conditions need not be identical. Equal entries are not always repeated. Records with an inconclusive call do not appear. A structure can be active in one record and inactive in another. Calls of active or inactive are those of the source. The calls were made as follows, unless noted: active = hit-call score of the fitted dose curve at least 0.9, where 1 is the maximum; inconclusive = response in the unintended direction; inactive = score below 0.9.
# How the values were obtained:
# [1] = molecular target: zebrafish Estrogen Receptor (ER1), esr1 (gene 259252) (UniProt P57717); test: ATG_zfER1_XSP2: Attagene TRANS-FACTORIAL Multi-Species (XSP2) HepG2 Assay for zebrafish Estrogen Receptor (ER1) (AID 2283816)
# Procedure, shortened: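 HepG2 cells transiently transfected with a GAL4-UAS reporter and a chimeric zebrafish ER1-Gal4 construct, dosed 24 h. Reporter mRNA quantified by RT-PCR, labelling, HpaI digestion and capillary electrophoresis, relative to DMSO.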
# [2] = system: zebrafish Estrogen Receptor (ER2a), gene 317734; test: ATG_zfER2a_XSP2: Attagene TRANS-FACTORIAL Multi-Species (XSP2) HepG2 Assay for zebrafish Estrogen Receptor (ER2a) (AID 2283818);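 also: hits raise reporter mRNA so AC50 reflects activation of zebrafish ER2a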
# Procedure, shortened: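 HepG2 cells transiently transfected with GAL4-UAS reporter units and chimeric zebrafish ER2a-Gal4, exposed 24 h; medium contains 3 nM 6-alpha-fluorotestosterone and 1.5 nM norgestrel. Reporter mRNA quantified by RT-PCR, HpaI digestion, capillary electrophoresis; gain versus DMSO.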
# [3] = system: frog Estrogen Receptor (ER), gene 398734; test: ATG_frER1_XSP2: Attagene TRANS-FACTORIAL Multi-Species (XSP2) HepG2 Assay for frog Estrogen Receptor (ER) (AID 2283821);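 also: hits raise reporter mRNA above DMSO baseline so potency means agonist or activator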
# Procedure, shortened: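 HepG2, transient MRTU transfection, chimeric NR-GAL4/UAS reporters; 24 h compound exposure, 24-well. Readout: reporter mRNA via RT-PCR + capillary electrophoresis, fluorescence. Positive fit vs DMSO baseline.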
# [4] = system: zebrafish Estrogen Receptor (ER2b), gene 317733; test: ATG_zfER2b_XSP2: Attagene TRANS-FACTORIAL Multi-Species (XSP2) HepG2 Assay for zebrafish Estrogen Receptor (ER2b) (AID 2283823);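 also: fitted upward as reporter gain over DMSO so potency reflects activation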
# Procedure, shortened: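 Read-out: fluorescent reporter mRNA, measured by RT-PCR then capillary electrophoresis after HpaI digestion. HepG2 cells carried transiently transfected multi-reporter TRANS constructs (NR-Gal4 chimeras); 24 h chemical exposure; activity scored upward versus DMSO control.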
# [5] = system: frog Estrogen Receptor (ER2), gene 100174814; test: ATG_frER2_XSP2: Attagene TRANS-FACTORIAL Multi-Species (XSP2) HepG2 Assay for frog Estrogen Receptor (ER2) (AID 2283828)
# Procedure, shortened: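 Human liver HepG2, transient MRTU transfection (TRANS format, exogenous NR–Gal4). 24 h cpd exposure. Total RNA → RT → PCR → FAM label → HpaI cut → CE. Positive direction vs DMSO.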
# [6] = molecular target: Peroxisome proliferator-activated receptor gamma (Homo sapiens) (UniProt P37231); test: ATG_hPPARg_XSP2: Attagene TRANS-FACTORIAL Multi-Species (XSP2) HepG2 Assay for human Peroxisome Proliferator-activated Receptor gamma (PPARg) (AID 2283829);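 also: actives raise reporter mRNA above DMSO so AC50 reflects PPARg activation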
# Procedure, shortened: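 HepG2 cells transiently transfected with multiplexed GAL4-UAS reporter units for chimeric NR-Gal4 receptors, dosed 24 h. Reporter mRNA quantified by RT-PCR, 6-FAM labeling, HpaI digestion and capillary electrophoresis; gain-of-signal fitted against DMSO baseline.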
# [7] = molecular target: mouse Peroxisome Proliferator-activated Receptor gamma (PPARg), Pparg (gene 19016) (UniProt P37238); test: ATG_mPPARg_XSP2: Attagene TRANS-FACTORIAL Multi-Species (XSP2) HepG2 Assay for mouse Peroxisome Proliferator-activated Receptor gamma (PPARg) (AID 2283830);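 also: hits are gains in reporter mRNA above DMSO so AC50 marks activation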
# Procedure, shortened: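 HepG2 cells transiently transfected with GAL4-UAS reporter units for chimeric NR-Gal4 proteins including mouse PPARg, exposed 24 h; medium contained 3 nM 6-alpha-fluorotestosterone and 1.5 nM norgestrel. Reporter mRNA quantified by RT-PCR, HpaI digestion and capillary electrophoresis, vs DMSO.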
# [8] = molecular target: Nuclear receptor subfamily 1 group I member 2 (Mus musculus) (UniProt O54915); test: ATG_mPXR_XSP2: Attagene TRANS-FACTORIAL Multi-Species (XSP1) HepG2 Assay for mouse Pregnane X Receptor (PXR) (AID 2283831)
# Procedure, shortened: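 HepG2 cells transiently transfected with GAL4-UAS reporter units expressing chimeric NR-GAL4 proteins; reporter mRNA measured 24 h after dosing by RT-PCR with 6-FAM labelling and capillary electrophoresis, gain of signal relative to DMSO.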
# [9] = molecular target: zebrafish Thyroid Hormone Receptor alpha (TRa), thraa (gene 30670) (UniProt Q98867); test: ATG_zfTRa_XSP2: Attagene TRANS-FACTORIAL Multi-Species (XSP1) HepG2 Assay for zebrafish Thyroid Hormone Receptor alpha (TRa) (AID 2283832);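 also: actives raise zebrafish TRa-Gal4 reporter transcript above DMSO baseline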
# Procedure, shortened: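 HepG2 transiently transfected with GAL4-UAS reporter units and chimeric zebrafish TRa-Gal4; reporter mRNA quantified after 24 h dosing by RT-PCR, HpaI digestion and capillary electrophoresis fluorescence. Gain of signal vs DMSO; XSP2 medium contains 3 nM 6-alpha-fluorotestosterone, 1.5 nM norgestrel.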
# [10] = system: zebrafish Peroxisome Proliferator-activated Receptor gamma (PPARg), gene 557037; test: ATG_zfPPARg_XSP2: Attagene TRANS-FACTORIAL Multi-Species (XSP2) HepG2 Assay for zebrafish Peroxisome Proliferator-activated Receptor gamma (PPARg) (AID 2283833);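 also: actives increase reporter signal over DMSO so AC50 reflects activation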
# Procedure, shortened: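 HepG2 cells transiently transfected with GAL4-UAS reporter units expressing a zebrafish PPARg–GAL4 chimera; compound exposure 24 h. Reporter mRNA quantified by RT-PCR with fluorescent labelling and capillary electrophoresis; gain of signal fitted relative to DMSO baseline.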
# [11] = system: turtle Thyroid Hormone Receptor, alpha (TRa), gene 101949057; test: ATG_trTRa_XSP2: Attagene TRANS-FACTORIAL Multi-Species (XSP1) HepG2 Assay for turtle Thyroid Hormone Receptor, alpha (TRa) (AID 2283834);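 also: hits raise reporter mRNA over the DMSO baseline so AC50 marks activators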
# Procedure, shortened: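 HepG2 cells transiently transfected with multiplexed GAL4-UAS reporter units expressing chimeric NR-Gal4 proteins were dosed for 24 hours. Reporter mRNA was quantified by RT-PCR with 6-FAM labelling and capillary electrophoresis, gain of signal scored against DMSO.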
# [12] = ATG_M_61_XSP2: Attagene TRANS-FACTORIAL Multi-Species (XSP2) HepG2 Assay for M61 Transcription Factor (Internal Marker) (AID 2283835; active = hit-call score of the fitted dose curve at least 0.9, where 1 is the maximum; inactive = score below 0.9;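 also: reporter mRNA of an internal background marker read by RT-PCR and capillary electrophoresis; active means a rise in signal above the DMSO baseline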)
# Procedure, shortened: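 HepG2 cells transiently transfected with multiple GAL4-UAS reporter units; 3 nM 6-alpha-fluorotestosterone and 1.5 nM norgestrel present to stimulate androgen receptor. After 24 h compound exposure, reporter mRNA measured by RT-PCR and capillary electrophoresis fluorescence, gain-of-signal versus DMSO baseline.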
# [13] = molecular target: zebrafish Thyroid Hormone Receptor beta (TRb), thrb (gene 30607) (UniProt Q9PVE4); test: ATG_zfTRb_XSP2: Attagene TRANS-FACTORIAL Multi-Species (XSP1) HepG2 Assay for zebrafish Thyroid Hormone Receptor beta (TRb) (AID 2283836)
# Procedure, shortened: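 HepG2 cells transiently transfected with chimeric zebrafish TRb-GAL4 reporter units, dosed 24 h with 3 nM 6-alpha-fluorotestosterone and 1.5 nM norgestrel present. Reporter mRNA quantified by RT-PCR and capillary electrophoresis; gain fitted against DMSO.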
# [14] = molecular target: chicken Estrogen Receptor (ERa), ESR1 (gene 396099) (UniProt P06212); test: ATG_chERa_XSP2: Attagene TRANS-FACTORIAL Multi-Species (XSP2) HepG2 Assay for chicken Estrogen Receptor (ERa) (AID 2283817);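 also: actives raise reporter signal above DMSO so AC50 reflects ER activation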
# Procedure, shortened: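 HepG2 cells transiently transfected with multiplexed GAL4-UAS reporter units expressing chimeric chicken ERa-Gal4; 24 h compound exposure. Reporter mRNA measured by RT-PCR with 6-FAM labelling, HpaI digestion and capillary electrophoresis; gain-of-signal fitted versus DMSO.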
# [15] = ATG_M_32_XSP2: Attagene TRANS-FACTORIAL Multi-Species (XSP2) HepG2 Assay for M19 Transcription Factor (Internal Marker) (AID 2283826)
# Procedure, shortened: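 HepG2 cells transiently transfected with GAL4-UAS reporter transcription units, dosed with compound for 24 h in presence of 3 nM 6-alpha-fluorotestosterone and 1.5 nM norgestrel; reporter mRNA quantified by RT-PCR, FAM labelling, HpaI digestion and capillary electrophoresis.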
# [16] = system: zebrafish Androgen Receptor (AR), gene 100005148; test: ATG_zfAR_XSP2: Attagene TRANS-FACTORIAL Multi-Species (XSP2) HepG2 Assay for zebrafish Androgen Receptor (AR) (AID 2283825);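 also: hits raise reporter mRNA above DMSO so AC50 reflects agonist-type gain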
# Procedure, shortened: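 Zebrafish AR–GAL4 chimera transiently expressed with GAL4-UAS reporter in HepG2 cells, co-stimulated with 3 nM 6-alpha-fluorotestosterone and 1.5 nM norgestrel; 24 h dosing, reporter mRNA read by RT-PCR/capillary electrophoresis versus DMSO.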
# Sequence of zebrafish Thyroid Hormone Receptor beta (TRb), thrb (gene 30607) (Q9PVE4 whole entry, looked up, the tested form may be a part): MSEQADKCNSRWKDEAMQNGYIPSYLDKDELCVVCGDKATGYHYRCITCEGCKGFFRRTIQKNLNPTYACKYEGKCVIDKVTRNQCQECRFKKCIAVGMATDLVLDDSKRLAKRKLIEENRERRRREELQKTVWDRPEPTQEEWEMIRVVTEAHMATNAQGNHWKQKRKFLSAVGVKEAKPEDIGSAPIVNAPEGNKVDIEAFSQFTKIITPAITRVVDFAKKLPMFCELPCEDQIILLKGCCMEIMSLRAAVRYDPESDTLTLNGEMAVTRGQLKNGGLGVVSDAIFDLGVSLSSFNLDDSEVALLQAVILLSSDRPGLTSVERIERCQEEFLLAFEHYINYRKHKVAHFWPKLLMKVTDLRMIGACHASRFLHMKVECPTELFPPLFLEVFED
# Sequence of mouse Peroxisome Proliferator-activated Receptor gamma (PPARg), Pparg (gene 19016) (P37238 whole entry, looked up, the tested form may be a part): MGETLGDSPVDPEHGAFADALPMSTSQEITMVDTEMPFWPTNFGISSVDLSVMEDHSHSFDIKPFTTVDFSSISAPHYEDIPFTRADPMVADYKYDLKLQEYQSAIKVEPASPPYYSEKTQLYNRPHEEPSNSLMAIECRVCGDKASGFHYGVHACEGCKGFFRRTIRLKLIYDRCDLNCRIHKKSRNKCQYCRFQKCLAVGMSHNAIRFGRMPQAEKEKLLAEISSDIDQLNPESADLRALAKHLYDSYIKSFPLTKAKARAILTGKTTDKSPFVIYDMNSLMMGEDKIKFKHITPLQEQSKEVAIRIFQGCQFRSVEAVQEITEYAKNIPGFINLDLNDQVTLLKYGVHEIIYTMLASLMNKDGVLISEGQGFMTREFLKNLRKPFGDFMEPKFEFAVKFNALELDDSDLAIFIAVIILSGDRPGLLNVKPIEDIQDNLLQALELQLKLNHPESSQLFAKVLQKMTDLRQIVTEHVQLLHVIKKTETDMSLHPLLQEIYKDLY
# Sequence of zebrafish Thyroid Hormone Receptor alpha (TRa), thraa (gene 30670) (Q98867 whole entry, looked up, the tested form may be a part): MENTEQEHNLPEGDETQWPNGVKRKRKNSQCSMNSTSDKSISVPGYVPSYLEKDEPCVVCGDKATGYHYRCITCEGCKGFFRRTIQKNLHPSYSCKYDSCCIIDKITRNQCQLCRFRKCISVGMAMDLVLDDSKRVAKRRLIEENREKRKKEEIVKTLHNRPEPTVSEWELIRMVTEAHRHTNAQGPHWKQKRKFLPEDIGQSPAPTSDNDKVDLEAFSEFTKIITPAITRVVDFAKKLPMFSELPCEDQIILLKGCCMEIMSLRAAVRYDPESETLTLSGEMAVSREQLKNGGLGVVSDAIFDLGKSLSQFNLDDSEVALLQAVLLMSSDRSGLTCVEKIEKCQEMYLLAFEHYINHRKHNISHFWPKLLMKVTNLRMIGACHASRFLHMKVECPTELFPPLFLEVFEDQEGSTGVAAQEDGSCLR
# Sequence of Peroxisome proliferator-activated receptor gamma (Homo sapiens) (P37231 whole entry, looked up, the tested form may be a part): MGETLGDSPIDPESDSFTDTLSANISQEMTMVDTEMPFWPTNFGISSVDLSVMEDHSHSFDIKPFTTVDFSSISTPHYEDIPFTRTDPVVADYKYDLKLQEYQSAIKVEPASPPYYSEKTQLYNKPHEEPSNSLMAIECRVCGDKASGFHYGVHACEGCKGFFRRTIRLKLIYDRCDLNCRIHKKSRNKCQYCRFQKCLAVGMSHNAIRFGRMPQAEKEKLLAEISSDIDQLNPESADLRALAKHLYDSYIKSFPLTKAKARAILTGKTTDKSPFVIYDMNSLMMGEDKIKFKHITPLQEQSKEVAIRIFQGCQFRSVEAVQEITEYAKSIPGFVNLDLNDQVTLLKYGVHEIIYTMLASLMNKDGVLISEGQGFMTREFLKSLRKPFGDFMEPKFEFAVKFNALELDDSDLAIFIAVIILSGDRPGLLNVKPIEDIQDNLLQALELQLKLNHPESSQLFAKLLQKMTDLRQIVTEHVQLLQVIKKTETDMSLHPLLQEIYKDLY
# Sequence of Nuclear receptor subfamily 1 group I member 2 (Mus musculus) (O54915 whole entry, looked up, the tested form may be a part): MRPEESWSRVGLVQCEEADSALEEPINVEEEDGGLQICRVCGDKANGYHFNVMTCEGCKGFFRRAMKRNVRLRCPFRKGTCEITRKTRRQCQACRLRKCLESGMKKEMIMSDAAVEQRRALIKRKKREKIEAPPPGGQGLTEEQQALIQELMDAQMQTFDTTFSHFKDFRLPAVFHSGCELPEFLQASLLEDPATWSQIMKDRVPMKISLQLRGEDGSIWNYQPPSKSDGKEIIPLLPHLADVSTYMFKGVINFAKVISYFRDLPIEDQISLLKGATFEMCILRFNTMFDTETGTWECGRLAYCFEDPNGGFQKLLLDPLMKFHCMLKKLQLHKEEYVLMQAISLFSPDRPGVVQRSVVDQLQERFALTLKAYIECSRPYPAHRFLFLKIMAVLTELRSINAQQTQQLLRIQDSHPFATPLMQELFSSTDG
# Sequence of zebrafish Estrogen Receptor (ER1), esr1 (gene 259252) (P57717 whole entry, looked up, the tested form may be a part): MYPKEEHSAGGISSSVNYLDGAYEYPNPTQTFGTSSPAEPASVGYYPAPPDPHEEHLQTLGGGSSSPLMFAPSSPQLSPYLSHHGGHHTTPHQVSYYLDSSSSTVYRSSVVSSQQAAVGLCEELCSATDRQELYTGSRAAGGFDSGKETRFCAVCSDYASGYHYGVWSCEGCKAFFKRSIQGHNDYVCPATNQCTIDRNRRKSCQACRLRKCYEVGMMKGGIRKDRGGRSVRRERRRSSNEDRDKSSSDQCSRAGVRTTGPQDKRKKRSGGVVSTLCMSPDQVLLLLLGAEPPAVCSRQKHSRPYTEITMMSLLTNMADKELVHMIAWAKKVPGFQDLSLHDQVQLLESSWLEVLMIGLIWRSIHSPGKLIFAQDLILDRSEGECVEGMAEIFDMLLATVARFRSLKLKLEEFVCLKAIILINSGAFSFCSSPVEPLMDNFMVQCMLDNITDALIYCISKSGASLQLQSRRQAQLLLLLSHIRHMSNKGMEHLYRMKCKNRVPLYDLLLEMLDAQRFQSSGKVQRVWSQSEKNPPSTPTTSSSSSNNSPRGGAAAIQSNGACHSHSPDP
# Sequence of chicken Estrogen Receptor (ERa), ESR1 (gene 396099) (P06212 whole entry, looked up, the tested form may be a part): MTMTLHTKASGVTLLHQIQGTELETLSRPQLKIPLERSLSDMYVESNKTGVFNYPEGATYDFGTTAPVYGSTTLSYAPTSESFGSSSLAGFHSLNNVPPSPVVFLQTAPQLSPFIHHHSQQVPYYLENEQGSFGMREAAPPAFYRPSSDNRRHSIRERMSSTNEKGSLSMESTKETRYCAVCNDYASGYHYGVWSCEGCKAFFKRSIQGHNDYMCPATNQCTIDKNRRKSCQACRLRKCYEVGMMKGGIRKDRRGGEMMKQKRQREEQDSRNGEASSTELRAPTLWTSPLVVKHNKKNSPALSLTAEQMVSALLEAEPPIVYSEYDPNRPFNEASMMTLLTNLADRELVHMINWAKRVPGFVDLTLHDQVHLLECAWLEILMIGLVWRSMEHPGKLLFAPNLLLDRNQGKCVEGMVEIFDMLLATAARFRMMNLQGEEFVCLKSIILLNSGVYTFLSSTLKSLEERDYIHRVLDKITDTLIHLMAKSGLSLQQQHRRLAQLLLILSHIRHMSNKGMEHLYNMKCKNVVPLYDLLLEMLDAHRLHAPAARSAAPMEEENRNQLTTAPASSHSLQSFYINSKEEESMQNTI
compound,measurement,setting,value
C#CCC1=C(C)C(OC(=O)C2C(C=C(C)C)C2(C)C)CC1=O (stereo not drawn),outcome,[1],inactive
same,outcome,[2],inactive
same,outcome,[3],inactive
same,outcome,[4],inactive
same,outcome,[5],inactive
same,AC50,[6],22.6 µM (active)
same,AC50,[7],30.2 µM (active)
same,AC50,[8],712 nM (active)
same,outcome,[9],inactive
same,outcome,[10],inactive
same,outcome,[11],inactive
same,outcome,[12],inactive
same,outcome,[13],inactive
C#CC(C)(C)NC(=O)c1cc(Cl)cc(Cl)c1,AC50,[14],3.34 µM (active)
same,outcome,[2],inactive
same,AC50,[3],27.6 µM (active)
same,outcome,[4],inactive
same,outcome,[15],inactive
same,outcome,[5],inactive
same,AC50,[8],26800 nM (active)
same,outcome,[9],inactive
same,outcome,[10],inactive
same,outcome,[11],inactive
same,outcome,[12],inactive
same,outcome,[13],inactive
CCOP(=O)(NC(C)C)Oc1ccc(SC)c(C)c1 (stereo not drawn),outcome,[1],inactive
same,AC50,[14],31.1 µM (active)
same,outcome,[14],inactive
same,AC50,[2],100 µM (active)
same,outcome,[2],inactive
same,AC50,[3],148 µM (active) and 8.45 µM (active)
same,AC50,[4],65.5 µM (active) and 43.8 µM (active)
same,outcome,[15],inactive
same,AC50,[5],100 µM (active) and 69 µM (active)
same,AC50,[6],43.6 µM (active) and 36.6 µM (active)
same,AC50,[7],31.6 µM (active) and 38.4 µM (active)
same,AC50,[8],4.34 µM (active) and 4.75 µM (active)
same,outcome,[9],inactive
same,AC50,[10],100 µM (active)
same,outcome,[10],inactive
same,outcome,[11],inactive
same,outcome,[12],inactive
same,outcome,[13],inactive
COc1ccc(C(=CC(=O)N2CCOCC2)c2ccc(Cl)cc2)cc1OC,AC50,[1],58.2 µM (active)
same,outcome,[1],inactive
same,outcome,[14],inactive
same,outcome,[2],inactive
same,outcome,[3],inactive
same,AC50,[4],100 µM (active) and 54.2 µM (active)
same,outcome,[16],inactive
same,AC50,[5],52.4 µM (active)
same,outcome,[5],inactive
same,AC50,[6],19.8 µM (active)
same,outcome,[6],inactive
same,AC50,[7],29.3 µM (active)
same,outcome,[7],inactive
same,AC50,[8],4.65 µM (active) and 4.32 µM (active)
same,outcome,[9],inactive
same,outcome,[10],inactive
same,outcome,[12],inactive
same,outcome,[13],inactive
CCOP(=S)(OCC)Oc1ccc2c(C)c(Cl)c(=O)oc2c1,outcome,[14],inactive
same,outcome,[2],inactive
same,outcome,[3],inactive
same,AC50,[4],100 µM (active)
same,outcome,[15],inactive
same,AC50,[6],27 µM (active)
same,AC50,[7],5.43 µM (active)
same,AC50,[8],9.08 nM (active)
same,outcome,[10],inactive
same,AC50,[11],64.7 µM (active)
same,outcome,[12],inactive
same,outcome,[13],inactive
